PubChem BioAssay AID1259249 (Broad Institute, 2017)
Out of some 86,000 compounds screened, about 220 (0.26%) were called active. The sample holds actives, similar compounds and a random draw of the others, so the mix is not that of the screen.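 The calls were made as follows: active = mean growth activity at or below -80% and every replicate also at or below -80%; inconclusive = mean at or below -80% but some replicate above -80%; inactive = mean growth activity above -80%.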

Assay: blockers of Clostridium difficile growth – HTS, primary screen (AID 1259249);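 also: 0% = DMSO wells and -100% = levofloxacin 16 µg/mL wells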
Conditions: Clostridium difficile clinical isolate growth, OD600, 24 h; active compounds read low; screened at 16 µg/mL (by protocol)

Compound	growth activity, negative = inhibition
CCNC(=O)C[C@H]1CC[C@@H]2[C@H](COc3ccc(NC(=O)Nc4cccc(Cl)c4)cc3C(=O)N2C)O1	-2.43% (inactive)
O=C(C1CCCC1)N1CC(=O)N2[C@H](C1)[C@@H](c1ccc(-c3ccccc3F)cc1)[C@@H]2CO	2.69% (inactive)
COc1ccc2c3c([nH]c2c1)[C@@H](CO)N(C(=O)c1ccccc1)CC31CCN(Cc2cccnc2)CC1	3.57% (inactive)
COc1ccc2c3c(n(C)c2c1)[C@@H](CO)N(C(=O)Nc1ccccc1F)CC31CCN(C(=O)c2ccccc2F)CC1	-1.72% (inactive)
COc1ccc(NC(=O)Nc2ccc3c(c2)C(=O)N([C@@H](C)CO)C[C@H](C)[C@H](CN(C)Cc2ccc(C(F)(F)F)cc2)OCCCC[C@H](C)O3)cc1	0.631% (inactive)
CN1CCCCN2[C@@H](CO)[C@@H](c3ccc(C4=CCCC4)cc3)[C@@H]2C1	0.437% (inactive)
COc1cccc(NC(=O)C[C@@H]2CC[C@H]3[C@@H](COc4ccc(NC(=O)C5CCC5)cc4C(=O)N3C)O2)c1	-1.63% (inactive)
CCCc1cn(CC[C@@H]2CC[C@@H](NC(=O)C3CC3)[C@H](CO)O2)nn1	-2.37% (inactive)
CC(C)NC(=O)N(C)C[C@H]1Oc2ncc(-c3cccc(C#N)c3)cc2C(=O)N([C@@H](C)CO)C[C@H]1C	5.25% (inactive)
C[C@H](O)C#Cc1cnc2c(c1)C(=O)N([C@H](C)CO)C[C@@H](C)[C@@H](CN(C)C(=O)Nc1ccc(C(F)(F)F)cc1)O2	4.02% (inactive)
COc1ccc2c3c([nH]c2c1)[C@@H](CO)NCC31CN(S(=O)(=O)c2cccs2)C1	-6.75% (inactive)
COc1ccc(S(=O)(=O)N(C)C[C@@H]2OCCCC[C@H](C)Oc3ccc(NC(=O)Nc4ccccc4)cc3C(=O)N([C@H](C)CO)C[C@H]2C)cc1	-1.33% (inactive)
CCC(CO)Oc1cc(NC(=O)c2ccc(Cl)cc2)c2ncn(C(C)C)c2c1 (stereo unspecified)	-0.177% (inactive)
CC(C)C(=O)Nc1ccc2c(c1)C(=O)N(C)[C@@H]1CC[C@@H](CC(=O)NCCc3ccccc3)O[C@H]1CO2	-2.19% (inactive)
O=C(Cc1ccccc1)N1CC2(C1)[C@H](c1ccccc1)[C@@H](CO)N2C(=O)c1cccnc1	1.92% (inactive)
C[C@@H]1CCCCO[C@@H](CN(C)C(=O)CCC(F)(F)F)[C@H](C)CN([C@@H](C)CO)C(=O)c2cc(NC(=O)CCCN(C)C)ccc2O1	2.21% (inactive)

Compound	growth activity, negative = inhibition
C/C=C/c1ccc([C@@H]2[C@H](CO)N(C(=O)c3cnccn3)C23CN(C(C)=O)C3)cc1	2.93% (inactive)
CC(=O)N1[C@H](CNC(=O)CN(C)C)[C@H](c2ccc(C3=CCCC3)cc2)[C@@H]1CO	-3.19% (inactive)
CN(C)C(=O)c1ccc(-c2ccc(C3[C@@H]4CN(C(=O)Nc5ccccc5)C[C@H]3N4)cc2)cc1 (stereo partly specified)	4.58% (inactive)
O=C(O)C[C@@H]1CC[C@H](NC(=O)CCN2CCCCC2)[C@H](CO)O1	-9.12% (inactive)
O=C(C[C@@H]1CC[C@@H](NC(=O)c2cccnc2)[C@H](CO)O1)NCCN1CCCCC1	-5.37% (inactive)
COc1ccc(C#Cc2cccc(-c3nc(C(=O)O)cc4c3[C@@H](CCO)N(S(=O)C(C)(C)C)C4)c2)cc1OC (stereo partly specified)	-2.07% (inactive)
O=C(C[C@H]1C=C[C@H](NC(=O)Nc2cc(F)ccc2F)[C@@H](CO)O1)NCc1ccccn1	-1.08% (inactive)
C/C=C/c1ccccc1[C@H]1[C@@H](C#N)N(C(C)=O)[C@@H]1CO	-2.31% (inactive)
CN(C)CC(=O)N[C@@H]1CC[C@H](CC(=O)NCc2ccc(Cl)cc2)O[C@H]1CO	3.53% (inactive)
CO[C@H]1CN(C)C(=O)c2ccc(NC(=O)c3cnccn3)cc2OC[C@H](C)N(C)C[C@@H]1C	4.99% (inactive)
CO[C@@H]1CN(C)C(=O)c2ccc(NC(=O)Nc3cc(Cl)cc(Cl)c3)cc2OC[C@H](C)NC[C@H]1C	-99.2% (active)
N#Cc1ccc(-c2ccc(C3[C@H]4CNC[C@@H]3N4S(=O)(=O)c3ccccc3F)cc2)cc1 (stereo partly specified)	29.2% (inactive)
COc1ccccc1NC(=O)N1C[C@H]2[C@@H](c3ccccc31)[C@H](CO)N2Cc1ccc2c(c1)OCO2	-2.67% (inactive)
CC=Cc1ccc2n(c1=O)C[C@H]1[C@H](CO)[C@@H](C(=O)NC3CCCC3)[C@@H]2N1C(=O)c1cnccn1 (mixture of isomers)	3.3% (inactive)
C[C@@H]1CN([C@@H](C)CO)C(=O)c2cc(-c3cccnc3)cnc2O[C@@H]1CN(C)C(=O)C1CC1	4.12% (inactive)
